This passage reports sensor-assay potency score (higher = more potent) results from the OligoGym collection.
Further: reference of the scale not given here.

The target of the first experiment is OSR1. Description: pooled miR-30 sensor sort-seq; sequence = guide strand. As to conditions: shRNA.
Sequence TATATCTGTGGTCTCGCAGGTG had a sensor-assay potency score (higher = more potent) of 0.107.
Regarding TTCTTTTCTGGAGACAGCTTGG, the sensor-assay potency score (higher = more potent) was -0.688.
Still for that read-out and setting: under TTGAGCGCTGGAACGCTGCCTC stands -0.183.

In a further experiment the target is OTOL1. The experiment is described as above. As to conditions: shRNA.
For the sequence TTGTCCTTTCACTCCTCCCAAA, the sensor-assay potency score (higher = more potent) is -1.46.
The same measure, in the same setting: under TTCCATTCCACTGTCTCCTTTG stands -0.205.
As to TGAACTGCTTCTTATTCTGGGC, the sensor-assay potency score (higher = more potent) was -0.752.
TTGGTCATTATAGAGAATCTTT: the sensor-assay potency score (higher = more potent) was -0.546.
TTCTCTGGACTTGAACTGCTTC displayed a sensor-assay potency score (higher = more potent) of -0.336.
TTGCTATTGTGTTCATACCAGC: the sensor-assay potency score (higher = more potent) is -1.39.
Same read-out and setting: next, TAGAGCAGTTAAACTTCCCAGT: -0.7.
Same read-out and setting: under TAGGAAAAAACATATGTCCCAG stands -0.389; under TTTCTCTGGACTTGAACTGCTT, -0.0808.
TTGAACTGCTTCTTATTCTGGG: the sensor-assay potency score (higher = more potent) is 0.431.
Sequence TTTGGTAATTGGTTCTGCCATT gave a sensor-assay potency score (higher = more potent) of -0.925.
Consider TCTTTTGACACCTCAAGCCAGA, for which the sensor-assay potency score (higher = more potent) was -0.531.
